Bioassay records from PubChem BioAssay.
Hits are enriched below; roughly 19% of the tested compounds scored in any of these assays.
DT40 TDP1 CPT = growth inhibition of DT40 Tdp1-/-;hTDP1 cells with camptothecin (screen for TDP1 inhibitors); Potency, µM (top dose mostly 46.2 µM), for inactives: top-dose activity change, negative = growth inhibition, hits mostly inhibitors; hit rate 12% among 420,000; chicken DT40 Tdp1-/-;hTDP1 cells + 20 nM CPT, ATP luminescence, 48 h; also: potency is read from the fitted curve at half-maximal effect; nearly all actives have a fitted effect of over 55% in size
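Cell growth measured by CellTiter-Glo luminescence after a minimum 48 h, 37 C compound exposure with 20 nM CPT in Tdp1-knockout DT40 cells stably expressing hTDP1, seeded 400/well; qHTS titration format.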
TDP1 cell noCPT = qHTS for Inhibitors of human tyrosyl-DNA phosphodiesterase 1 (TDP1): qHTS in cells in absence of CPT. DT40 Tdp1-/- hTDP1 cells, no CPT, ATP luminescence, 48 h. Potency, µM (top dose mostly 46.2 µM), without a hit: at the top dose activity change, negative = growth inhibition, most hits filed as inhibitors. hit rate 15% among 420,000. AID 686978, 2013; also: potency is read from the fitted curve at half-maximal effect; nearly all actives have a fitted effect of over 55% in size
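Chicken DT40 Tdp1-/- cells stably complemented with human TDP1 were seeded at 400 cells/well with DMSO in place of 20 nM camptothecin. After compound pinning, cells grew at least 48 hr at 37 °C; viability read by CellTiter-Glo luminescence.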
HT1080 IDH1KD tx = kills HT-1080 cells with IDH1 knockdown. hit rate 2% among 360,000. Potency, µM (doses to about 46.1 µM), without a hit: at the top dose activity, negative = toxicity, most hits filed as cytotoxic. AID 686971. HT-1080 IDH1 knockdown viability, ATP luminescence, 48 h;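 also: potency is read from the fitted curve at half-maximal effect; 0% = DMSO wells and -100% = cell-free medium wells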
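After a 2 h attachment period, IDH1KD HT-1080 cells took pin-transferred compound for 48 h at 37 °C; ATP-based luminescence after 10 min room-temperature reagent incubation reported viability.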
HT1080NT lethal = kills 2HG-producing HT-1080-NT fibrosarcoma cells | HT-1080-NT fibrosarcoma viability, CellTiter-Glo ATP luminescence, 48 h | AID 686970 | hit rate 1.6% among 360,000 | Potency, µM (top dose mostly 46.1 µM), for inactives: at the top dose activity, negative = less viability, actives largely listed as cytotoxic;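 also: NT is the 2HG producing partner of a matched IDH1 knockdown line; potency is read from the fitted curve at half-maximal effect; 0% = DMSO-treated cells and -100% = media-only wells without cells; nearly all actives have a fitted effect of over 55% in size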
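Fibrosarcoma NT cells, 750 per well in 5% FBS RPMI, were exposed to compound for 48 hours. Viability: CellTiter-Glo luminescence.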
ELG1 repair inh = blocks ELG1-dependent DNA repair in HEK293T cells; hit rate 2.3% among 330,000; HEK293T ELG1-luciferase reporter, luminescence, 16 h; DNA damage induced by 5-fluorouridine; AID 504467; Potency, µM (series often up to 46.1 µM), for the others: at the highest dose activity change, negative = inhibition, usual class: inhibitors; also: potency is read from the fitted curve at half-maximal effect; nearly all actives have a fitted effect of over 55% in size
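Cells (2,000 per well) received 5-fluorouridine plus test compound or DMSO and were incubated 16 hr at 37 °C, 5% CO2. Luciferase activity was read by luminescence 30 min after ONE-Glo addition; signal suppression marked inhibition of damage-induced ELG1 function.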
IL-1B inflam inh = inhibitors of inflammasome signaling (IL-1 beta secretion); THP-1 LPS/ATP IL-1B secretion, AlphaLISA, 16 h; hits give low values; activity change, % at 57.5 µM; hit rate 4.7% among 360,000; AID 743279; in the data active = activity change below about -50%; inconclusive = mostly about -30% to -49%
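Secreted IL-1B measured by AlphaLISA bead assay after 16 h compound exposure of THP-1 cells; compounds (final up to 57.5 uM) added 1 h before LPS (250 ng/mL) and ATP (1.25 mM) stimulation; lower signal means less secretion.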
Starred values were filed as active, the others as inactive; ? = inconclusive; / = not tested or not shown; ! = not confirmed by another sample. Unless noted, calls follow the shape of the dose curve; as a rule, active = well fitted curve in the direction sought with a large enough effect; inconclusive = small, poorly fitted or top-dose-only effect, or another doubt; inactive = no such curve, though single readings can be large; an effect the other way counts as inactive or inconclusive. Unless noted, % is scaled to controls: 0 for no effect and ±100 for the full control effect.

SMILES	DT40 TDP1 CPT	TDP1 cell noCPT	HT1080 IDH1KD tx	HT1080NT lethal	ELG1 repair inh	IL-1B inflam inh
COc1ccc2oc(C(=O)OC(C)C(=O)NC3(C#N)CCCCC3)c(C)c2c1 (stereo not drawn)	?	?	-9%	-7%	-10%	3
Cc1nn(C(=O)c2ccc(Cl)cc2)c(C)c1S(=O)(=O)N1CCCCCC1	5%	5%	/	/	/	/
Cc1ccc(CCNC(=O)CN2CCN(Cc3ccc(Cl)cc3)C2=O)cc1	-25%	?	/	/	/	/
N#CCCn1c(=O)c(-c2ccc(F)cc2)nc2cnc(N3CCNCC3)nc21	?	21µM*	/	/	/	/
CCOc1ccc(C2=Nc3ccc(Br)cc3C(c3ccc(N4CCOCC4)cc3)=NN2)cc1	?	15µM*	8%	18%	?	-25
COCCNC(=O)c1cccc(OC2CCN(Cc3ccc(OC(F)F)cc3)CC2)c1	4%	-26%	-12%	0%	-17%	-8
CCc1ccc(-c2cc(C)no2)cc1S(=O)(=O)N1CCC(C)CC1	?	23µM*	-17%	3%	?	39
CC(C)[C@H](NS(=O)(=O)c1ccc(Cl)cc1)C(=O)OCC(=O)c1c(N)n(C)c(=O)n(C)c1=O	?	21µM*	-1%	0%	?	15
Cc1ccc(S(=O)(=O)NN=C2CC3CCC2(C)C3(C)C)cc1 (stereo not drawn)	?	?	-4%	-5%	/	32
COc1cccc(NC(=O)Cn2cnc3c(nc4n3CCCCC4)c2=O)c1	-18%	-6%	/	/	/	/
CCOC1=C2CN(S(=O)(=O)c3ccc(C)cc3)[C@H](c3ccccc3)C[C@@H]2N(S(=O)(=O)c2ccc(C)cc2)[C@H](c2cccs2)C1	-20%	-9%	21%	15%	/	0
CSc1nnc(-c2ccccc2)o1	-2%	0%	21%	3%	?	-18
CC(=O)c1cccc(CN2CCC(CO)(CCCc3ccccc3)CC2)c1	?	23µM*	0%	3%	-5%	-18
CCc1nc(SC)ncc1C(=O)NCc1cccc(Br)c1	5%	1%	/	/	/	/
Cc1cccc(-c2cc(C(=O)O)c3c(-c4ccc(F)cc4)[nH]nc3n2)c1	-4%	-13%	/	/	/	/
Cc1nc(C(F)(F)F)c(C(=O)N/N=C(\N)c2ccccn2)s1	13µM*	4.1µM*	16µM*	?	?	47
O=C(N1CCN(Cc2ccc3c(c2)OCO3)CC1)C12CC3CC(CC(C3)C1)C2	?	?	-3%	5%	?	-85*
O=C(COc1ccc(Cl)cc1)Nc1ccc2[nH]ncc2c1	?	21µM*	17%	10%	0%	-10
NC(COCc1ccccc1)c1csc(Nc2ccccn2)n1 (stereo not drawn)	26µM*	?	-5%	4%	/	-4
CC(C)C[C@H](NC(=O)N1CCn2c1nc1ccccc12)C(=O)NCCc1ccccc1	?	?	-20%	-18%	-5%	-51*
CC(=O)c1ccccc1S(=O)(=O)N1CCN(c2nc(-c3cccs3)nc3ccccc23)CC1	8.9µM*	7.1µM*	0%	1%	/	/
Cc1ccc(CNC(=O)CN2C(=O)CSc3ccc(S(=O)(=O)N(C)C)cc32)cc1	?	-7%	/	/	/	/
CCOc1ccc(S(=O)(=O)NC2CCCCC2C)cc1 (stereo not drawn)	?	?	3%	0%	/	0
CN1CCN(C(CNC(=O)c2c(F)cccc2F)c2ccc3c(c2)OCO3)CC1 (stereo not drawn)	4%	-10%	/	/	/	/
O=[N+]([O-])c1ccc(N=Nc2ncc[nH]2)cc1	0.92µM*	0.73µM*	6.5µM*	18µM*	?	-110*
SMILES	DT40 TDP1 CPT	TDP1 cell noCPT	HT1080 IDH1KD tx	HT1080NT lethal	ELG1 repair inh	IL-1B inflam inh
CCCCN1C(=O)c2ccc(C(=O)Nc3cccc(C)c3C)cc2C1=O	1%	3%	-1%	2%	19%	9
CN(C)C(=O)CCc1ccc2c3c([nH]c2c1)[C@]1(CCC2CCCC2)[C@@H](C(=O)N2CCOCC2)C[C@H](CC(=O)NCc2cccc(C(F)(F)F)c2)C(=O)N1CC3	21µM*	15µM*	3%	-5%	?	-56*
CCCCCCC(=O)Oc1cccc(C2=CC(=O)CC(C)(C)C2=O)c1	?	-18%	9%	5%	/	5
COc1ccc(-c2nc3ccc(C)cn3c2NCc2ccccc2)cc1SC1CCCCC1	13µM*	23µM*	?	?	?	0
Cc1nc(NC(=O)c2ccc(Cl)cc2)sc1-c1csc(Nc2cccc(F)c2)n1	/	/	/	/	1%	/
Cc1onc(-c2ccccc2Cl)c1C(=O)OCC(=O)N1CCC(C)CC1	?	?	0%	-4%	7%	-6
COc1ccc(NCc2nc3ccccc3n2C)cc1	-11%	-18%	-13%	-19%	?	2
CC(=O)N(C(C)=O)C1=C(C#N)C2(CCCCC2)Cc2ccccc21	-22%	-11%	?	?	-5%	-74*
CCCC[n+]1ccn(-c2nc3ccccc3nc2[N-]S(=O)(=O)c2cccs2)c1	?	?	0%	4%	21µM*	/
O=C(CCCCCn1c(=S)[nH]c2cc3c(cc2c1=O)OCO3)N1CCN(c2ccccc2)CC1	?	-11%	18%	6%	2%	25
Cc1ccccc1OCCC(=O)NNC(=O)c1ccccc1F	4%	-17%	14%	11%	7%	0
CSc1nc(C2CC2)cc(-c2cccs2)c1C#N	-29%	-21%	?	32µM*	-18%	?
O=C(c1ccco1)N1CCC2(CC1)CCN(c1ccccn1)CC2	-14%	?	/	/	/	/
O=C(O)c1cccc(Cn2c(Cl)c(/C=N/Nc3ccccc3)sc2=O)c1	?	11%	5.8µM*	?	7%	0
CC1CCCC(NC(=O)COC(=O)c2ccc3ncsc3c2)C1C (stereo not drawn)	-11%	26%	-1%	18%	14%	11
